Several values for one entry are separate records, joined by “and”; a condition that tells them apart may be missing. Identical values can stand only once. Results filed as inconclusive are left out. Activity calls are given as the source filed them. Unless noted, calls come from the whole dose curve; as a rule, active = well fitted curve in the direction sought with a large enough effect in the repeat runs; inconclusive = weak or mixed curves; inactive = no such curve, though single readings can be large; an effect the other way counts as inactive or inconclusive.
How the values were obtained:
[1] = qHTS assay to identify small molecule antagonists of the estrogen related receptor (ERR) signaling pathway from Tox21 library - cell viability counter screen (AID 1224834); note: nearly all actives have a fitted effect of over 30% in size
Procedure, shortened: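 ERR reporter cells, 2,000 per well, rested 6 h, then exposed to compound in DMSO for 17.5 hours at 37 C. Viability read as fluorescence after 30 min with CellTiter-Fluor.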

[2] = target: Luciferin 4-monooxygenase (Photinus pyralis) (UniProt P08659); assay: qHTS assay to identify small molecule inhibitors of firefly luciferase (AID 1224835); note: nearly all actives have a fitted effect of over 25% in size; note: potency is the fitted concentration of half-maximal effect
Luciferin 4-monooxygenase (Photinus pyralis), sequence (P08659 whole entry, looked up): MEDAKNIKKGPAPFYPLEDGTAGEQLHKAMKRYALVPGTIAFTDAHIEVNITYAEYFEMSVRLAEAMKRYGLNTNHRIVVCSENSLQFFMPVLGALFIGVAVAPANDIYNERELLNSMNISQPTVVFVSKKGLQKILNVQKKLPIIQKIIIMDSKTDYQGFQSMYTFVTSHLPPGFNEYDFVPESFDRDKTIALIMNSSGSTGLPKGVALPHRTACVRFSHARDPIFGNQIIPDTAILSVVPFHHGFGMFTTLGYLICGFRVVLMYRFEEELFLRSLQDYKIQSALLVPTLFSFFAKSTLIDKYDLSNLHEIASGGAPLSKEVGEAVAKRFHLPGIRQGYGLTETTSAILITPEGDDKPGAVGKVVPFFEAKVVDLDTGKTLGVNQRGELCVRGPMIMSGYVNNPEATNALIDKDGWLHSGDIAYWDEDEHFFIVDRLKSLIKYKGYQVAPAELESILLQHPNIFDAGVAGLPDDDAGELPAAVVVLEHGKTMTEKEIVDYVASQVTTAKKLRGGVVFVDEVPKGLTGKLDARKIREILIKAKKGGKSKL
Procedure, shortened: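 Quantitative HTS format; KM concentrations of both substrates. Purified P. pyralis FLuc activity quantified from luminescence images.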

[3] = qHTS assay to identify small molecule agonists of the constitutive androstane receptor (CAR) signaling pathway - cell viability counter screen (AID 1224836); note: nearly all actives have a fitted effect of over 45% in size
Procedure, shortened: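 Multiplexed viability check: HepG2-CYP2B6-hCAR cells, 15-point compound dosing, 0.75 uM PK11195 final, 23 h at 37 C, CellTiter-Fluor fluorescence.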

[4] = qHTS assay to identify small molecule antagonists of the constitutive androstane receptor (CAR) signaling pathway - cell viability counter screen (AID 1224837); note: nearly all actives have a fitted effect of over 45% in size
Procedure, shortened: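 HepG2 cells stably carrying hCAR and CYP2B6-2.2kb reporter, stimulated with 50 nM CITCO and compounds at 15 concentrations for 23 h at 37 C. Viability measured by CellTiter-Fluor fluorescence.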

[5] = target: Nuclear receptor subfamily 1 group I member 3 (Homo sapiens) (UniProt Q14994); assay: qHTS assay to identify small molecule antagonists of the constitutive androstane receptor (CAR) signaling pathway (AID 1224838); note: nearly all actives have a fitted effect of over 40% in size
Nuclear receptor subfamily 1 group I member 3 (Homo sapiens), sequence (Q14994 whole entry, looked up): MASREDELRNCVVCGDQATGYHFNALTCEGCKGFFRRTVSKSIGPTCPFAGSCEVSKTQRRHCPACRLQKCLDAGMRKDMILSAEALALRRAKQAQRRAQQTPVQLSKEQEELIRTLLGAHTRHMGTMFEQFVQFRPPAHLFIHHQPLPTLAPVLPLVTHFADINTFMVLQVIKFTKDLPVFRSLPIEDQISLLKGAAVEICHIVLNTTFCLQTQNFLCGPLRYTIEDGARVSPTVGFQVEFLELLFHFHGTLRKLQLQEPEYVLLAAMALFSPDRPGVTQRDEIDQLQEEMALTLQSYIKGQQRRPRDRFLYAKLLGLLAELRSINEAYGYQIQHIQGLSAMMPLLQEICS
Procedure, shortened: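 HepG2 cells stably carrying hCAR and a CYP2B6-2.2kb luciferase reporter, seeded 4 hrs before compound (15 concentrations). Stimulated with 50 nM CITCO for 24 hr at 37 C. ONE-Glo luminescence read after 30 min at room temperature.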

[6] = target: Nuclear receptor subfamily 1 group I member 3 (Homo sapiens) (UniProt Q14994); assay: qHTS assay to identify small molecule agonists of the constitutive androstane receptor (CAR) signaling pathway (AID 1224839); note: nearly all actives have a fitted effect of over 15% in size
Procedure, shortened: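 Using human hepatoma HepG2 cells engineered with hCAR and a CYP2B6-2.2kb reporter, 15-concentration compound series were incubated 24 h alongside PK11195 at 0.75 uM final, with luminescence quantified afterwards.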

[7] = qHTS assay to identify small molecule antagonists of the estrogen related receptor signaling pathway with the pleiotropic PPARgamma coactivator (PGC) from Tox21 10K library - cell viability counter screen (AID 1224840; active = well fitted cell-killing curve with a large enough effect in the repeat runs, not every such curve was filed as active; note: nearly all actives have a fitted effect of over 40% in size)
Procedure, shortened: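 PGC/ERR cells (2,000/well) plated 6 h, then compound-treated for 17.5 h at 37 C. Viability measured by CellTiter-Fluor fluorescence after 30 min at 37 C, multiplexed with the pathway assay.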

[8] = qHTS assay to identify small molecule antagonists of the estrogen related receptor signaling pathway with the pleiotropic PPARgamma coactivator (PGC) from Tox21 10K library (AID 1224841; call rule not given here; note: actives are mostly falling curves and most rising ones were filed inactive; nearly all actives have a fitted effect of over 50% in size)
Procedure, shortened: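 PGC/ERR cell line, 2,000 cells/well, pre-incubated 6 hours at 37 C, then exposed to compounds for 18 hours at 37 C; luciferase read with One-Glo luminescence after 30 min at room temperature.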

[9] = qHTS assay to identify small molecule agonists of the estrogen related receptor signaling pathway with the pleiotropic PPARgamma coactivator (PGC) from Tox21 10K library (AID 1224842); note: nearly all actives have a fitted effect of over 15% in size
Procedure, shortened: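 PGC/ERR reporter cells (NTP line) were seeded 2,000 per well, rested 6 h at 37 C/5% CO2, then pin-dosed with compounds in DMSO for 18 h at 37 C; luciferase read by One-Glo luminescence after 30 min at room temperature.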

[10] = qHTS assay to identify small molecule agonists of the hypoxia (HIF-1) signaling pathway - cell viability counter screen (AID 1224844; calls by dose curve; note: nearly all actives have a fitted effect of over 50% in size; note: potency is the fitted concentration of half-maximal effect)
Procedure, shortened: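 HRE-bla ME-180 cells, 2,000/well in 0.5% dialyzed FBS medium, treated 17 h at 37C with compounds. Viability read in the same wells as the bla reporter, by CellTiter-Glo luminescence after 30 min at room temperature.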

[11] = qHTS assay to identify small molecule agonists of H2AX (AID 1224845; active = well fitted activation curve with a large enough effect in the signal ratio in the repeat runs, not every such curve was filed as active; the % refers to the signal ratio)
Procedure, shortened: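 Wild-type CHO-K1 cells plated overnight, then exposed 3 hr at 37C to compounds at 15 concentrations (0.76% DMSO). Lysed, then HTRF anti-pH2AX(S139)-cryptate/anti-H2AX-d2 detection after 24 hr at room temperature; emissions 665 and 620 nm.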

[12] = qHTS assay to identify small molecule agonists of the hypoxia (HIF-1) signaling pathway (AID 1224846; active = well fitted activation curve with a large enough effect in the signal ratio in the repeat runs, not every such curve was filed as active; the % refers to the signal ratio)
Procedure, shortened: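 HRE-bla ME-180 beta-lactamase reporter cells in medium with 0.5% dialyzed FBS, pre-incubated 5 h then exposed to compounds 17 h at 37C, 5% CO2; reporter induction read with CCF4-AM FRET substrate.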

[13] = qHTS assay to identify small molecule agonists of H2AX - cell viability counter screen (AID 1224847; calls by dose curve; note: top concentration of the series differs between compounds; nearly all actives have a fitted effect of over 30% in size)
Procedure, shortened: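 After overnight plating of 1000 CHO-K1 cells per well, a 15-concentration compound series was applied for 3 hr at 37C. Luminescence from CellTiter-Glo, read following 30 min at room temperature, reflected cell viability.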

[14] = qHTS assay to identify small molecule antagonists of the estrogen related receptor (ERR) signaling pathway from Tox21 library (AID 1224848); note: nearly all actives have a fitted effect of over 50% in size
Procedure, shortened: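 Screening used an ERR reporter line supplied by NTP, exposed for 18 h at 37 C to library compounds delivered in DMSO. Signal was luciferase luminescence developed with ONE-Glo at room temperature for 30 min.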

[15] = qHTS assay to identify small molecule agonists of the estrogen related receptor (ERR) signaling pathway from Tox21 library (AID 1224849; calls by dose curve; note: nearly all actives have a fitted effect of over 15% in size); conditions: ERR reporter cell line, ONE-Glo luciferase, 18 h; at 92.4 µM (top of the series)
Procedure, shortened: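 ERR reporter cells (NTP line) pre-incubated 6 hours at 37 C, then exposed to compounds for 18 hours at 37 C. ONE-Glo luciferase luminescence was read after 30 minutes at room temperature.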

[16] = qHTS RealTime-Glo MT Cell Viability Assay in HEK293 cells - 32 hour (AID 1224868); note: nearly all actives have a fitted effect of over 50% in size; note: potency is the fitted concentration of half-maximal effect
Procedure, shortened: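 Reads taken at 0, 8, 16, 24, 32 and 40 h from the same wells. HEK293 cells (600/well) carried RealTime-Glo reagents from seeding, with compound added after a 5 h settle at 37 C.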

[17] = A CellTox Green Cytotoxicity Assay to monitor cytotoxicity in HEK293 cells - 0 hour (AID 1224869); note: nearly all actives have a fitted effect of over 50% in size
Procedure, shortened: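 HEK293 cells, 600/well, were preincubated 5 hours and then exposed to compounds at 37 C for up to 40 hours. A cell-impermeant cyanine dye staining dead-cell DNA was read by fluorescence at 0, 8, 16, 24, 32 and 40 h time points.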

[18] = qHTS assay to identify small molecule agonists of the estrogen related receptor signaling pathway with the pleiotropic PPARgamma coactivator (PGC) (AID 1224823)
Procedure, shortened: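 Steps: plate PGC/ERR cells at 2,000 cells/well; incubate 6 h, 37 C/5% CO2; pin-transfer compounds (DMSO); incubate 18 h, 37 C; add One-Glo; 30 min RT; read luminescence.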

[19] = target: Thyrotropin receptor (Homo sapiens) (UniProt P16473); assay: qHTS assay to identify small molecule agonists of the thyroid stimulating hormone receptor (TSHR) signaling pathway (AID 1224843; calls by dose curve; note: nearly all actives have a fitted effect of over 45% in size)
Thyrotropin receptor (Homo sapiens), sequence (P16473 whole entry, looked up): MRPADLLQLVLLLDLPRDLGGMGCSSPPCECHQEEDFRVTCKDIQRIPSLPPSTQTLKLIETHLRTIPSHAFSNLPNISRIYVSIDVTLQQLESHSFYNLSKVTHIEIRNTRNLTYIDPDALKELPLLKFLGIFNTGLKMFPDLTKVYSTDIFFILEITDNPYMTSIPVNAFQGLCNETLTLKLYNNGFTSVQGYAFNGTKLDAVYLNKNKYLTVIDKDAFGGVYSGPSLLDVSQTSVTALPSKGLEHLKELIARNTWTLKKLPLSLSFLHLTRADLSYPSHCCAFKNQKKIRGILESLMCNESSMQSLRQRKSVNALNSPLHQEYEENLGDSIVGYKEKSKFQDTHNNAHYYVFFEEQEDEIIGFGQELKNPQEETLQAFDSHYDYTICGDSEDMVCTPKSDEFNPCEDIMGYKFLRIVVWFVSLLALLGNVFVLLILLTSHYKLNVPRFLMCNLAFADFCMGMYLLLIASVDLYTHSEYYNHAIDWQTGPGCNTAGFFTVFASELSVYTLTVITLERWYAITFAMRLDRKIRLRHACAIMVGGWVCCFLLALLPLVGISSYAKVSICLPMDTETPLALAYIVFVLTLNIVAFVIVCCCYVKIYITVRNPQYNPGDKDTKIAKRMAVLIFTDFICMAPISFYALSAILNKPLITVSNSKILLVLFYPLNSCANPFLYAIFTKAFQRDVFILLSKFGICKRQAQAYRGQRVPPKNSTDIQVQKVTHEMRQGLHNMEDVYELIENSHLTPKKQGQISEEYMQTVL
Procedure, shortened: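 Cell line HEK293 with TSHR; density 800/well. Exposure 30 min RT. Readout HTRF cAMP (cAMP-d2/anti-cAMP-cryptate), 1 h RT before reading.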

[20] = qHTS RealTime-Glo MT Cell Viability Assay in HepG2 cells - 24 hour (AID 1224867); note: nearly all actives have a fitted effect of over 50% in size
Procedure, shortened: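 HepG2 suspension premixed with RealTime-Glo reagents is plated at 600 cells per well and left 5 h at 37 C/5% CO2. Compounds in DMSO then go in, and bioluminescence reflecting viable cell number is recorded over 40 h.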
% is set by controls: 0 for no effect and ±100 for the full control effect.

CCCCNC(N)=O
inactive: Potency [1] | Potency [2] | Potency [3] | Potency [4] | Potency [5] | Potency [6] | Potency [7] | Potency [8] | Potency [9] | Potency [10] | Potency [11] | outcome [12] | Potency [13] | Potency [14] | activity change, positive = activation [15] 7.41% and 4.54% | Potency [16] | Potency [17]

O=C(O)c1cc(-c2ccccc2)nc2ccccc12
inactive: Potency [18] | Potency [1] | Potency [3] | Potency [4] | Potency [5] | Potency [7] | Potency [8] | Potency [19] | Potency [10] | Potency [11] | Potency [13] | Potency [14] | Potency [20] | Potency [16]
active: Potency [2] 12.8 µM and 13.8 µM | activity change, positive = activation [15] 1.96%

CCCCCCCCCCCCOCC1CO1 (configuration not stated)
inactive: Potency [1] | Potency [2] | Potency [3] | Potency [4] | Potency [5] | Potency [6] | Potency [7] | Potency [8] | Potency [9] | Potency [19] | Potency [10] | Potency [11] | outcome [12] | Potency [13] | Potency [14] | activity change, positive = activation [15] -2.77% and -4.37% | Potency [20] | Potency [16] | Potency [17]

CCCCCCCCC
inactive: Potency [1] | Potency [2] | Potency [3] | Potency [4] | Potency [5] | Potency [6] | Potency [7] | Potency [19] | Potency [10] | Potency [11] | outcome [12] | Potency [13] | Potency [16] | Potency [17]

C=C(C#N)C(=O)OCC
inactive: Potency [1] | Potency [2] | Potency [3] | Potency [4] | Potency [5] | Potency [6] | Potency [7] | Potency [8] | Potency [9] | Potency [19] | Potency [10] | Potency [11] | outcome [12] | Potency [13] | Potency [14] | activity change, positive = activation [15] 7.93% and 0.135% | Potency [20] | Potency [16] | Potency [17]

CCCCC/C=C\C/C=C\CCCCCCCC(=O)OC
inactive: Potency [1] | Potency [2] | Potency [3] | Potency [4] | Potency [5] | Potency [6] | Potency [7] | Potency [19] | Potency [10] | Potency [11] | outcome [12] | Potency [13] | Potency [20] | Potency [17]

ClC1=C(Cl)C(Cl)(Cl)C(Cl)=C1Cl
active: Potency [10] 11 µM and 6.17 µM | Potency [16] 39.1 µM
inactive: Potency [1] | Potency [2] | Potency [3] | Potency [4] | Potency [5] | Potency [6] | Potency [7] | Potency [8] | Potency [9] | Potency [19] | Potency [11] | Potency [13] | Potency [14] | activity change, positive = activation [15] 5.38% and 4.2% | Potency [20] | Potency [17]
